SMILES strings stand for the structures.
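Further: KINOMEscan kinase panel screen.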

The assay relates to PIK3CG. The conditions noted are these: concentration: 1 μM, replicates: in singlicate; n = 1.
Take `O=C1NC(=O)C(c2ccccc2Cl)=C1Nc1cccc(Cl)c1` [SB-342409]: the “%Inh” value came to 0%.

As to `Cc1nn2c(=O)cc(N3CCO[C@H](C)C3)nc2n1Cc1cccc(Cl)c1Cl` [GSK2373693], the “%Inh” value is listed as 94%.

Turning to `CCNc1nccc(-c2c(-c3ccc(F)cc3)ncn2C2CCN(C)CC2)n1`, the “%Inh” value is listed as 10%.

With `COC(=O)Nc1nc2ccc(Oc3ccc(CC(=O)Nc4cc(C(F)(F)F)ccc4F)cc3)cc2[nH]1` [GW680903], the “%Inh” value was determined as 0%.

On to `N#Cc1cnc2cc(-c3cnc(CNCCN4CCOCC4)s3)ccc2c1Nc1ccc(Oc2ccccc2)cc1` [GW664114], for which the “%Inh” value worked out at 0%.

As for `COc1cccc(C2=C(Nc3cccc(O)c3)C(=O)NC2=O)c1` [SB-390771], the “%Inh” value is 0%.

On to `O=C(Nc1n[nH]c2cc(-c3cccs3)ccc12)C1CC1` [SB-731284], for which the “%Inh” value came to 27%.

As for `Cc1ccc(O)cc1Nc1ccnc2ccc(C(C)(C)C)cc12` [GW856805], the “%Inh” value was 22%.

As for `Nc1cccc(-c2ccc3c(N)n[nH]c3c2)c1` [GSK2193613], the “%Inh” value came out at 0%.

Consider `Fc1cc(Cl)ccc1Nc1ccnc2cc(-c3ccc(CN4CCOCC4)o3)ccc12` [GW560109], for which the “%Inh” value stood at 0%.

In the case of `Nc1ncc(-c2ccc3nccc(-c4ccncc4)c3c2)cc1S(=O)(=O)N1CCCCC1` [GSK1693850], the “%Inh” value was 100%.

In the case of `Nc1ncnc2scc(-c3ccc(NC(=O)Cc4cc(F)ccc4F)cc3)c12.O=C(O)C(F)(F)F` [SB-731254-M], the “%Inh” value stood at 23%.

The values above are taken from PMC5540273 (PLoS ONE, 2017).
